In the library only some 17% were active in any assay of this set; here they are far more common.
TDP1 cell CPT = growth inhibition of DT40 Tdp1-/-;hTDP1 cells with camptothecin (screen for TDP1 inhibitors); chicken DT40 Tdp1-/-;hTDP1 cells + 20 nM CPT, ATP luminescence, 48 h; Potency, µM (highest dose often 46.2 µM), for the others: at the top dose activity change, negative = growth inhibition, actives largely listed as inhibitors; 12% of 420,000 active; AID 686979; note: % is set by controls: 0 for no effect and ±100 for the full control effect; nearly all actives have a fitted effect of over 55% in size
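Cell growth measured by CellTiter-Glo luminescence after a minimum 48 h, 37 C compound exposure with 20 nM CPT in Tdp1-knockout DT40 cells stably expressing hTDP1, seeded 400/well; qHTS titration format.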
HT1080NT lethal = kills 2HG-producing HT-1080-NT fibrosarcoma cells; HT-1080-NT fibrosarcoma viability, CellTiter-Glo ATP luminescence, 48 h; Potency, µM (top dose mostly 46.1 µM), for inactives: at the highest dose activity, negative = less viability, usual class: cytotoxic; 1.6% of 360,000 active;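 note: NT is the 2HG producing partner of a matched IDH1 knockdown line; 0% = DMSO-treated cells and -100% = media-only wells without cells; nearly all actives have a fitted effect of over 55% in size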
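Viability by CellTiter-Glo luminescence after 48 h compound exposure at 37C of HT-1080-NT cells (750/well, RPMI, 5% FBS). % activity scaled between DMSO wells and medium-only wells, then curve-fitted and categorized by curve class.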
HepG2 viability = kills HepG2 cells in TGF-b inhibitor counter-screen; HepG2 CAGA-GFP viability, ATP luminescence, 18 h; Potency, µM (series often up to 46.1 µM), without a hit: at the top dose activity change, negative = cytotoxicity, usual class: cytotoxic; 0.76% of 410,000 active
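CellTiter-Glo luminescence gave cytotoxicity after 18 hours at 37 degrees C. The cells were HepG2 CAGA-GFP in 1% FBS DMEM, stimulated with 500 pg/mL TGF-beta after compound addition. %Activity was normalised to no-cell wells (complete cell-killing) and DMSO (no toxicity), and curves were fitted and classified.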
HT1080 IDH1KD tx = toxicity to HT-1080 IDH1 knockdown cells (counter line). HT-1080 IDH1 knockdown viability, ATP luminescence, 48 h. Potency, µM (highest dose often 46.1 µM), inactives show at the highest dose activity, negative = toxicity, actives largely listed as cytotoxic. 2% of 360,000 active. AID 686971;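 note: 0% = DMSO wells and -100% = cell-free medium wells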
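Using the IDH1-knockdown HT-1080 line run in the same batch and compound series as the NT line, viability after 48 h at 37 °C was determined by CellTiter-Glo luminescence and expressed as % activity.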
TDP1 cell noCPT = qHTS for Inhibitors of human tyrosyl-DNA phosphodiesterase 1 (TDP1): qHTS in cells in absence of CPT; 15% of 420,000 active; DT40 Tdp1-/- hTDP1 cells, no CPT, ATP luminescence, 48 h; Potency, µM (doses to about 46.2 µM), for inactives: at the highest dose activity change, negative = growth inhibition, most hits filed as inhibitors; note: % is set by controls: 0 for no effect and ±100 for the full control effect; nearly all actives have a fitted effect of over 55% in size
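Camptothecin absent (DMSO only). Human TDP1-complemented DT40 knockout cells, 400 cells/well, 37 °C for minimum 48 hr; ATP measured via CellTiter-Glo, 30 min dark incubation, luminescence.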
TGFb inhibitor = blocks TGF-b signaling; HepG2 CAGA-GFP TGF-b/SMAD3 reporter, GFP fluorescence, 18 h; TGF-beta stimulated, 500 pg/mL final; Potency, µM (series often up to 46.1 µM), inactives show at the highest dose activity, negative = inhibition, usual class: inhibitors; 1.2% of 410,000 active; note: % is set by controls: 0 for no effect and ±100 for the full control effect; nearly all actives have a fitted effect of over 65% in size
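Read-out: total well GFP (ex488/em500-530) summed from mean per-cell fluorescence. Cells: HEPG2 CAGA-GFP, 1% FBS DMEM, 18 h at 37 degrees C with 500 pg/mL final TGF-beta. Unstimulated wells served as the full-inhibition control; stimulated DMSO wells = 0%.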
* hit, by the source's call; ? = inconclusive; nt = no result given. Calls come from the whole dose curve; as a rule, active = well fitted curve in the direction sought with a large enough effect; inconclusive = small, poorly fitted or top-dose-only effect, or another doubt; inactive = no such curve, though single readings can be large; an effect the other way counts as inactive or inconclusive. Potency is the fitted concentration of half-maximal effect.

SMILES	TDP1 cell CPT	HT1080NT lethal	HepG2 viability	HT1080 IDH1KD tx	TDP1 cell noCPT	TGFb inhibitor
O=C(Nc1cccc(-c2nnc(-c3ccccc3)o2)c1)C1CCCCC1	?	12%	-8%	6%	18µM*	1%
Cn1nccc1/C=C(/C#N)S(=O)(=O)c1ccccc1	23µM*	3%	-14%	9%	?	4%
O=C(NC1CCCc2c1cnn2-c1ccccc1F)c1ccncc1 (stereo not drawn)	10µM*	-1%	-29%	-23%	5.8µM*	-3%
CCCOc1cccc(C(=O)N(Cc2sccc2C)C2CCS(=O)(=O)C2)c1 (stereo not drawn)	?	nt	0%	nt	13µM*	nt
Cc1cc(C)nc(Nc2nc(C(N)Cc3ccccc3)cs2)n1 (stereo not drawn)	5.8µM*	5.8µM*	-16%	7.3µM*	5.2µM*	?
COc1ccc(C=Cc2ccc3ccccc3n2)c(OC)c1	-28%	-29%	-77%	?	23µM*	?
O=C(/C=C/c1ccco1)Nc1ccc(Oc2ccc(Cl)cc2)cc1	4.1µM*	5.8µM*	-22%	4.1µM*	3.3µM*	-17%
CCNC(=O)CN(C1CCCCC1)S(C)(=O)=O	-1%	23%	3%	11%	-14%	12%
Cc1ccc(C)c(CN2CCC(CNC(=O)Nc3ccc(C)c(C)c3)CC2)c1	?	10%	-6%	1%	15µM*	0%
CC(C)Cc1nc2ccc(N)cc2[nH]1	-7%	2%	4%	-1%	9%	-8%
CC1CC(C)CN(C(=O)C2CCN(S(=O)(=O)c3cccs3)CC2)C1 (stereo not drawn)	0%	11%	-10%	11%	?	?
COc1cccc(-c2noc(C3CCCN(C(=O)c4ccc(F)cc4F)C3)n2)c1 (stereo not drawn)	-28%	2%	23%	0%	-19%	-1%
CC1CC(C)(C)CC2(C1)NC(=O)N(CC(=O)Nc1cc([N+](=O)[O-])ccc1F)C2=O (stereo not drawn)	15µM*	-18%	-9%	-25%	10µM*	-7%
CCCCc1cc(=O)oc2cc(OC(C)C(=O)NCC3CCC(C(=O)O)CC3)c(Cl)cc12 (stereo not drawn)	-23%	0%	12%	-8%	-20%	35%
COc1ccc(N(C)S(=O)(=O)c2cccc(C(=O)OCC(=O)Nc3cc(C)ccc3OC)c2)cc1	-6%	-1%	4%	3%	?	-4%
C=C1C(=O)O[C@@H]2[C@H]1[C@@H](OC(=O)/C(C)=C/C)C/C(C)=C\C(=O)/C=C(\C)[C@@H]2O	1.5µM*	?	11µM*	?	2.1µM*	7.1µM*
Cc1ccc(CCNC(=O)c2coc3nc4ccccc4nc23)cc1	?	4%	-2%	9%	29µM*	-4%
CCOc1ccccc1NC(=O)N1CCc2c(sc3c2CCCC3)C1c1ccccc1 (stereo not drawn)	?	nt	-35%	nt	23µM*	?
O=S(=O)(Nc1ncnc2c1oc1ccccc12)c1ccc(Cl)s1	-19%	-4%	0%	-1%	-27%	-24%
Cc1nn(-c2ccccc2)c2c1CC(=O)Nc1ccccc1-2	0.65µM*	?	3%	?	0.82µM*	?
O=C(CCl)N1c2ccccc2Sc2ccc3ccccc3c21	3.7µM*	18µM*	11µM*	?	2.3µM*	14µM*
CCc1ccc(NC(=O)C(=O)NCC(c2ccc3c(c2)OCO3)N2CCN(C)CC2)cc1 (stereo not drawn)	?	nt	-13%	nt	16µM*	13%
CC1(OC(=O)C2CCCC2)C(=O)C=C2C=C(c3ccsc3)N(CCc3c[nH]c4ccccc34)C=C2C1=O (stereo not drawn)	21µM*	1%	-5%	-2%	?	-3%
COCCCN1C(=O)C(CC(=O)NCC2CCCCC2)CC(C(=O)N2CCOCC2)=C1C (stereo not drawn)	3%	2%	-45%	1%	4%	13%
Cc1cccc(N2CCN(c3nc(C)cc(C)c3C#N)CC2C)c1 (stereo not drawn)	6%	1%	-4%	3%	?	16%
SMILES	TDP1 cell CPT	HT1080NT lethal	HepG2 viability	HT1080 IDH1KD tx	TDP1 cell noCPT	TGFb inhibitor
Cc1ccc(S(=O)(=O)NNC(=O)Nc2ccc(Cl)c(Cl)c2)cc1	?	0%	15%	-1%	16µM*	7%
CC1=C(C(=O)OCc2ccc3c(c2)OCO3)C(c2ccc(Cl)cc2)NC(=O)N1 (stereo not drawn)	2.3µM*	2.5µM*	-19%	2.2µM*	2.9µM*	?
O=C(Nc1cccc([N+](=O)[O-])c1)c1ccc(N2CCCC2=O)cc1	-17%	?	-29%	24%	-25%	1%
Cc1ccc(NC(=O)N2CCN(C(=O)c3nsc4ccccc34)CC2)cc1C	?	nt	-18%	nt	?	-1%
O=C(Cn1ncc2c3ccccc3n(Cc3ccccc3)c2c1=O)NCc1ccccc1	0%	nt	-1%	nt	?	-10%
CCOc1ccc(-n2c(C)c3c(C)nnc(C)c3c2C)cc1	2.9µM*	-9%	-31%	-31%	2.1µM*	-23%
CCCCN(C(=O)c1ccc2c(c1)OCO2)c1ccccc1	?	-6%	8%	0%	16µM*	?
O=C(Nc1ccc(F)cc1F)N1CCc2c(sc3c2CCCC3)C1c1ccc(F)cc1 (stereo not drawn)	?	nt	-27%	nt	18µM*	-4%
CC(C)CN(C(=O)CSc1nn(-c2ccc(Cl)cc2)c(=S)s1)C1CCS(=O)(=O)C1 (stereo not drawn)	?	-10%	2%	-17%	18µM*	21%
CCc1ccc2oc(C(=O)NCc3ccncc3)c(C)c2c1	18µM*	1%	-28%	-7%	15µM*	-3%
CCc1nn(C(CC)C(=O)NCc2ccc(F)cc2)c(=O)c2cc3occc3n12 (stereo not drawn)	?	nt	-28%	nt	-20%	?
